# Experimental data taken from publication PMC8384837, “Expanding the binding specificity for RNA recognition by a PUF domain”.
# Numbering of substitutions follows the chain as printed.
# Assays:
# Experiment in all cases: yeast three-hybrid, YBZ-1, SC-Leu-His + 0.5 mM 3-AT, 4 days
# Settings in all cases: tags: N-Gal4 AD-HA kept; label: inside an RPR1-promoter hybrid RNA with tandem MS2 sites; ssRNA
# PUM1 PUF domain R6-FYS = target: T1, PUM1 PUF domain R6-FYS (Homo sapiens, UniProt Q14671 828-1176, N1043F;Q1047S)
# T1 sequence: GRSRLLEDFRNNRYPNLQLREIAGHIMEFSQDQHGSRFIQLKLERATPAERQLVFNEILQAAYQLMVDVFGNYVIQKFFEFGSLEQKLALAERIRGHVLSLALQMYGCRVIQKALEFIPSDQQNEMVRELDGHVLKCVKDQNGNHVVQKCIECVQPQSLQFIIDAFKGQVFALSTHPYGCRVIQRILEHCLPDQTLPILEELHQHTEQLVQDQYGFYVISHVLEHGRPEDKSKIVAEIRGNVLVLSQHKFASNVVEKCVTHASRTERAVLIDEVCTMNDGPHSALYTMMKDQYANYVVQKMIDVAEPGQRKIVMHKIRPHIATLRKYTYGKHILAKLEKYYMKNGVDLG
# In short: (§1)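 The interaction score is the log change in how often each variant appears, from input to selection. Frequencies came from PCR-amplified, Illumina-sequenced repeat regions of Pumilio-1 PUF domain libraries grown in strain YBZ-1 (LexA–MS2 coat fusion, HIS3 reporter) alongside matching RNA elements. Input plates were SC-Leu and selection plates were SC-Leu-His + 0.5 mM 3-AT, each for four days, and the log2 calculation used a pseudocount of 1 where a variant was absent.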
# PUM1 PUF domain R6-GYR = target: T2, PUM1 PUF domain R6-GYR (Homo sapiens, UniProt Q14671 828-1176, N1043G;Q1047R)
# T2 sequence: T1 sequence with F216G, S220R
# In short: as §1
# PUM1 PUF domain R6-GFA = target: T3, PUM1 PUF domain R6-GFA (Homo sapiens, UniProt Q14671 828-1176, N1043G;Y1044F;Q1047A)
# T3 sequence: T1 sequence with F216G, Y217F, S220A
# In short: as §1
# PUM1 PUF domain R6-MYS = target: T4, PUM1 PUF domain R6-MYS (Homo sapiens, UniProt Q14671 828-1176, N1043M;Q1047S)
# T4 sequence: T1 sequence with F216M
# In short: as §1
# PUM1 PUF domain R5-PMG = PUM1 PUF domain R5-PMG (Homo sapiens, UniProt Q14671 828-1176, C1007P;R1008M;Q1011G)
# In short: as §1
# PUM1 PUF domain R8-RHE = PUM1 PUF domain R8-RHE (Homo sapiens, UniProt Q14671 828-1176, N1122R;Y1123H;Q1126E)
# In short: as §1
# PUM1 PUF domain R5-TSR = PUM1 PUF domain R5-TSR (Homo sapiens, UniProt Q14671 828-1176, C1007T;R1008S;Q1011R)
# In short: as §1
# PUM1 PUF domain R5-QQR = PUM1 PUF domain R5-QQR (Homo sapiens, UniProt Q14671 828-1176, C1007Q;R1008Q;Q1011R)
# In short: as §1
# PUM1 PUF domain R5-RKI = PUM1 PUF domain R5-RKI (Homo sapiens, UniProt Q14671 828-1176, C1007R;R1008K;Q1011I)
# In short: as §1
# PUM1 PUF domain R4-WSR = PUM1 PUF domain R4-WSR (Homo sapiens, UniProt Q14671 828-1176, N971W;H972S;Q975R)
# In short: as §1
# PUM1 PUF domain R4-CNI = PUM1 PUF domain R4-CNI (Homo sapiens, UniProt Q14671 828-1176, N971C;H972N;Q975I)
# In short: as §1
# PUM1 PUF domain R4-NFS = PUM1 PUF domain R4-NFS (Homo sapiens, UniProt Q14671 828-1176, H972F;Q975S)
# In short: as §1
# PUM1 PUF domain R3-RVS = PUM1 PUF domain R3-RVS (Homo sapiens, UniProt Q14671 828-1176, C935R;R936V;Q939S)
# In short: as §1
# PUM1 PUF domain R3-LSR = PUM1 PUF domain R3-LSR (Homo sapiens, UniProt Q14671 828-1176, C935L;R936S;Q939R)
# In short: as §1
# PUM1 PUF domain R3-LFA = PUM1 PUF domain R3-LFA (Homo sapiens, UniProt Q14671 828-1176, C935L;R936F;Q939A)
# In short: as §1
# PUM1 PUF domain R1-RRK = PUM1 PUF domain R1-RRK (Homo sapiens, UniProt Q14671 828-1176, S863R;Q867K)
# In short: as §1
# PUM1 PUF domain R7-RML = PUM1 PUF domain R7-RML (Homo sapiens, UniProt Q14671 828-1176, S1079R;N1080M;E1083L)
# In short: as §1
sequence,measurement,setting,value
GGCUAGAACUAGUGGAUCCCCCGGCGCCCGGCGGCUCGAGCCCGGGUAAGUGUAAAUAGUCUGCAUGCCGCCGGGCGCCAUGCCUGCAGGUCGACUCUAGAAAACAUG,binding signal,PUM1 PUF domain R6-FYS,2.53 log2 enrichment (interaction score)
same,binding signal,PUM1 PUF domain R6-GYR,6.45 log2 enrichment (interaction score)
same,binding signal,PUM1 PUF domain R6-GFA,2.37 log2 enrichment (interaction score)
same,binding signal,PUM1 PUF domain R6-MYS,4.63 log2 enrichment (interaction score)
same,binding signal,PUM1 PUF domain R5-PMG,0.4 log2 enrichment (interaction score)
same,binding signal,PUM1 PUF domain R8-RHE,2.1 log2 enrichment (interaction score)
GGCUAGAACUAGUGGAUCCCCCGGCGCCCGGCGGCUCGAGCCCGGGUAAGUGUCAAUAGUCUGCAUGCCGCCGGGCGCCAUGCCUGCAGGUCGACUCUAGAAAACAUG,binding signal,PUM1 PUF domain R5-TSR,5.55 log2 enrichment (interaction score)
same,binding signal,PUM1 PUF domain R5-QQR,6.22 log2 enrichment (interaction score)
same,binding signal,PUM1 PUF domain R5-RKI,3.24 log2 enrichment (interaction score)
GGCUAGAACUAGUGGAUCCCCCGGCGCCCGGCGGCUCGAGCCCGGGUAAGUGUACAUAGUCUGCAUGCCGCCGGGCGCCAUGCCUGCAGGUCGACUCUAGAAAACAUG,binding signal,PUM1 PUF domain R4-WSR,2.55 log2 enrichment (interaction score)
same,binding signal,PUM1 PUF domain R4-CNI,3.63 log2 enrichment (interaction score)
GGCUAGAACUAGUGGAUCCCCCGGCGCCCGGCGGCUCGAGCCCGGGUAAGUGUAUAUAGUCUGCAUGCCGCCGGGCGCCAUGCCUGCAGGUCGACUCUAGAAAACAUG,binding signal,PUM1 PUF domain R4-WSR,1.87 log2 enrichment (interaction score)
same,binding signal,PUM1 PUF domain R4-NFS,3.51 log2 enrichment (interaction score)
GGCUAGAACUAGUGGAUCCCCCGGCGCCCGGCGGCUCGAGCCCGGGUAAGUGCAAAUAGUCUGCAUGCCGCCGGGCGCCAUGCCUGCAGGUCGACUCUAGAAAACAUG,binding signal,PUM1 PUF domain R6-GYR,5.76 log2 enrichment (interaction score)
GGCUAGAACUAGUGGAUCCCCCGGCGCCCGGCGGCUCGAGCCCGGGUAAGUGUAAUUAGUCUGCAUGCCGCCGGGCGCCAUGCCUGCAGGUCGACUCUAGAAAACAUG,binding signal,PUM1 PUF domain R3-RVS,2.78 log2 enrichment (interaction score)
same,binding signal,PUM1 PUF domain R3-LSR,4.8 log2 enrichment (interaction score)
same,binding signal,PUM1 PUF domain R3-LFA,2.26 log2 enrichment (interaction score)
GGCUAGAACUAGUGGAUCCCCCGGCGCCCGGCGGCUCGAGCCCGGGUAAGUGUAAAUUGUCUGCAUGCCGCCGGGCGCCAUGCCUGCAGGUCGACUCUAGAAAACAUG,binding signal,PUM1 PUF domain R1-RRK,2.68 log2 enrichment (interaction score)
GGCUAGAACUAGUGGAUCCCCCGGCGCCCGGCGGCUCGAGCCCGGGUAAGUGUAAAUCGUCUGCAUGCCGCCGGGCGCCAUGCCUGCAGGUCGACUCUAGAAAACAUG,binding signal,PUM1 PUF domain R1-RRK,2.94 log2 enrichment (interaction score)
GGCUAGAACUAGUGGAUCCCCCGGCGCCCGGCGGCUCGAGCCCGGGUAAGUGUUAAUAGUCUGCAUGCCGCCGGGCGCCAUGCCUGCAGGUCGACUCUAGAAAACAUG,binding signal,PUM1 PUF domain R5-PMG,3.73 log2 enrichment (interaction score)
GGCUAGAACUAGUGGAUCCCCCGGCGCCCGGCGGCUCGAGCCCGGGUAAGUGUAAGUAGUCUGCAUGCCGCCGGGCGCCAUGCCUGCAGGUCGACUCUAGAAAACAUG,binding signal,PUM1 PUF domain R3-LSR,5.61 log2 enrichment (interaction score)
same,binding signal,PUM1 PUF domain R3-LFA,4.36 log2 enrichment (interaction score)
GGCUAGAACUAGUGGAUCCCCCGGCGCCCGGCGGCUCGAGCCCGGGUAAGUUUAAAUAGUCUGCAUGCCGCCGGGCGCCAUGCCUGCAGGUCGACUCUAGAAAACAUG,binding signal,PUM1 PUF domain R7-RML,2.71 log2 enrichment (interaction score)
GGCUAGAACUAGUGGAUCCCCCGGCGCCCGGCGGCUCGAGCCCGGGUAAGCGUAAAUAGUCUGCAUGCCGCCGGGCGCCAUGCCUGCAGGUCGACUCUAGAAAACAUG,binding signal,PUM1 PUF domain R8-RHE,3.02 log2 enrichment (interaction score)
